This note sets out measurements from publication PMC5540273 (PLoS ONE, 2017).
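Note: KINOMEscan kinase panel screen.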

The subject of this experiment is STK36. The settings on record: concentration: 1 μM,replicates: in singlicate; n = 1.
Regarding `CN1CCN(CCCNc2nccc(-c3c(-c4ccc(F)cc4)nn4cc(C(N)=O)ccc34)n2)CC1` [GW622475], the “%Inh” value was determined as 98.9%. Next, `C[C@@H]1CNc2c(sc3ccc4nc(-c5ccc(O)cc5)ccc4c23)C(=O)N1`: 5%; `CCn1c(-c2nonc2N)nc2cncc(Br)c21` [SB-738004]: 0%. Turning to `C[C@@H]1CCN(C(=O)N2CCCC2)C[C@@H]1N(C)c1ncnc2[nH]ccc12`, the “%Inh” value is listed as 7%. With `CS(=O)c1ccc(-c2coc3ccc(-c4n[nH]c(=O)o4)cc23)cc1` (stereo not shown), the “%Inh” value is recorded as 0%. In the case of `CCn1c(-c2nonc2N)nc2cncc(CNC3CCNCC3)c21.Cl` [SB-747651] it was 0%. In the case of `C[C@@H](Oc1cc(-n2cnc3cc(-c4cnn(C)c4)ccc32)sc1C(N)=O)c1ccccc1Cl` [GSK580432] it was 0%; in that of `CN1CCN(CCNc2nc3cc(Oc4ccc(NC(=O)Nc5cc(C(F)(F)F)ccc5F)cc4)ccc3[nH]2)CC1.Cl.Cl` [GW768504], 13%. In the case of `CCNCC(Cc1ccccc1)NC(=O)c1cc(Br)c(-c2ccnc3[nH]ccc23)s1.Cl.Cl` (stereo not shown) [GSK1383280] it was 0%; in that of `CCCC(=O)Nc1n[nH]c2ncccc12` [SB-601436], 4%; in that of `COc1cccc(C2=C(Nc3cccc(Cl)c3)C(=O)NC2=O)c1` [SB-341556], 0%.

Turning to `C[C@@H]1CNc2c(sc3ccc4nc(-c5ccncc5)ccc4c23)C(=O)N1`, the “%Inh” value worked out at 6%. In the case of `CC(=O)c1c(-c2ccncc2)[nH]c(-c2ccncc2)c1C` [GW493036] it was 10%. Next, `CCN1CCN(CCCC(=O)Nc2n[nH]c3nc(-c4ccc(O)cc4)c(Br)cc23)CC1` [SB-731579]: 0%.

As to `O=c1[nH]cc(-c2ccc(O)cc2)c2sc(-c3ccncc3)cc12` [GSK1033723], the “%Inh” value amounted to 26%. In the case of `Nc1nccc(-c2ccc3c(N)n[nH]c3c2)n1` [GSK1034945] it was 0%. Next, `COC(=O)c1cccc(NC(=O)NC2CCN(c3ccnc(NCc4ccc(F)cc4)n3)CC2)c1` [GSK1379860]: 0%; `COc1cc2nccc(Nc3ccc(Oc4ccccc4)cc3)c2cc1OC.Cl` [GI261656]: 0%; `Cn1ccc2ncnc(Oc3ccc(NC(=O)Nc4cccc(C(F)(F)F)c4)c(Cl)c3)c21`: 0%. As for `CNC(=O)c1ccccc1Nc1nc(Nc2cccc(CS(C)(=O)=O)c2)ncc1C.O=CO` [GSK1520489], the “%Inh” value is given as 65%.

In the case of `Cc1cccc2c(-c3ccncc3)c(-c3ccc(F)cc3)nn12.Cl` [GW461487], the “%Inh” value came to 24%. Next, `Cc1nnc(-c2ccc3occ(-c4ccc(S(C)=O)cc4)c3n2)o1` (stereo not shown): 0%; `OCCn1cc(-c2cnc3nnn(Cc4ccc5ncccc5c4)c3n2)cn1`: 0%; `COC(=O)c1cccc(NC(=O)NC2CCN(c3ccnc(Nc4cc(OC)c(OC)c(OC)c4)n3)C2)c1` (stereo not shown) [GSK1379767]: 0%. In the case of `O=C(Nc1cccc(C(F)(F)F)c1)c1cccc(Oc2ccc3nccn3n2)c1` it was 0%.

In the case of `Cc1cccc(-c2nc(Nc3ccncc3)c3sccc3n2)n1` [GW869641], the “%Inh” value is listed as 24%.

With `COc1cc2ncn(-c3cc(OCC4CCCCC4)c(C(N)=O)s3)c2cc1OC` [GSK204559], the “%Inh” value was 0%. Next, `Cn1cc(-c2cccc3c(N)c(C(N)=O)nnc23)cn1`: 6%; `NC(=O)Nc1sc(-c2ccc(F)cc2)cc1C(N)=O` [GW789449]: 0%; `c1ccc(Oc2ccc(Nc3ccnc4ccc(-c5ccccn5)cc34)cc2)cc1` [GW407034]: 0%. Next, `Cn1ccc2ncnc(Oc3ccc(NC(=O)Nc4cnn(C(C)(C)C)c4)c(Cl)c3)c21`: 7%; `Cc1ccc(Nc2ccnc(Nc3ccc4c(c3)CS(=O)(=O)C4)n2)cc1O.Cl` [GW579362]: 92.2%; `Cc1ccc(C(=O)Nc2ccc(Oc3ccc4nc(NC(=O)C5CC5)cn4c3)c(F)c2)c(=O)n1-c1ccccc1`: 3%. For the molecule `CC(C(=O)NC1CCN(c2ccnc(Nc3ccc(F)cc3)n2)C1)c1ccc(Cl)cc1` (stereo not shown) [GSK1379713], the “%Inh” value came out at 0%.

Take `COC(=O)Nc1nc2cc(Oc3ccc(NC(=O)Nc4cc(C(F)(F)F)ccc4Cl)cc3)ccc2[nH]1.Cl` [GW697465]: the “%Inh” value is on record as 0%. Next, `CCOC(=O)N1CCC(n2cnc(-c3ccc(F)cc3)c2-c2ccnc(N)n2)CC1` [SB-219952]: 47%.

As to `Cn1ccc2ncnc(Oc3ccc(NC(=O)Nc4cc(C(C)(C)C)on4)c(Cl)c3)c21`, the “%Inh” value worked out at 0%.
